Hits are enriched below; roughly 3.4% of the tested compounds scored in any of these assays.
GPR151 activ: activators of human GPR151; Q8TDV0; PathHunter beta-arrestin GPR151 cells, luminescence; activation, % at 11.2 µM; 1% of 650,000 active; in the data active means activation above about 4.9%
TEAD-YAP inh: TEAD-YAP interaction inhibition; HEK-TIYL cells, TEAD-Gal4/YAP UAS-luciferase luminescence; inhibition, % at 9.12 µM; 1.4% of 640,000 active; AID 1259422; in the data active means inhibition above about 32%
FBW7 act: human FBW7 E3 ligase activation, primary screen; Q969H0; AlphaScreen FBW7–phospho-cyclin E peptide binding, activator screen; normalized activity (activation), % at 26.1 µM; 0.13% of 650,000 active; AID 1259310; in the data active means normalized activity above about 1.9%;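 further: purified mutant Fbw7 with reduced substrate affinity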
MITF inh: blocks human microphthalmia-associated transcription factor | AlphaScreen MITF homodimerization, bead proximity signal | inhibition, % at 2.6 µM | 0.91% of 650,000 active; in the data active means inhibition above about 50%
Target sequence (O75030 whole entry, looked up): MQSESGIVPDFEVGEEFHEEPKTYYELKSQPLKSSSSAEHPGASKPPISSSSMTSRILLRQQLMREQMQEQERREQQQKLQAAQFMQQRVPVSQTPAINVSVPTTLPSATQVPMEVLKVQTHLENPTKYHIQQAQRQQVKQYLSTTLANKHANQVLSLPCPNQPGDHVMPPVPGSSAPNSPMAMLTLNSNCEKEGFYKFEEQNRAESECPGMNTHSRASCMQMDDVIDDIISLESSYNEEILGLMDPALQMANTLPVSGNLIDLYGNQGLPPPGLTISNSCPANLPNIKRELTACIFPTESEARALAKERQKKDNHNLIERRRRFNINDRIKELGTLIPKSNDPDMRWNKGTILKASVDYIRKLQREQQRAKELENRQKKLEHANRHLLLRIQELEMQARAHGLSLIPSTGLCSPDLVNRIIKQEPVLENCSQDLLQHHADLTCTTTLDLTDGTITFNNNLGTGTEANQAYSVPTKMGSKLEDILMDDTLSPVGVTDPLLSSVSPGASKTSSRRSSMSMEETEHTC
Of the large screens only hits and unclear results are named; the others gave an inactive call.

CC(=O)Nc1cc2nn(-c3ccccc3)nc2cc1C	TEAD-YAP inh 50
Cc1[nH]c2ccc(-c3nnc(SCC(=O)Nc4cccc([N+](=O)[O-])c4)n3-c3ccccc3)cc2c1C	FBW7 act 2.4
COc1cc(Nc2nc(C)cc(Nc3ccccc3)n2)cc(OC)c1OC	TEAD-YAP inh 46
CCN(CC)C(=O)/C(=C/c1ccccc1)c1ccccc1	none
O=[N+]([O-])c1ccc(N2CCCCC2)cc1N1CCc2ccccc2C1	none
CN(Cc1ccc(C(=O)NCC2COc3ccccc3O2)c(=O)[nH]1)Cc1cccs1 (configuration not stated)	none
CCOc1ccc(/C=C2\SC(=S)N(CCCC(=O)O)C2=O)cc1	TEAD-YAP inh 79
Cc1ccc(N2CCN(c3ncnc4c3c(-c3ccccc3)cn4-c3ccc(Br)cc3)CC2C)cc1 (configuration not stated)	FBW7 act 3.7
CN1C(=O)C(=Cc2ccc(OCc3cccc(C(=O)O)c3)cc2)C(=O)N(C)C1=O	TEAD-YAP inh 42.7
Cc1ccc(NC(=O)c2scc3c2CCCC3)cc1	none
O=C(c1cn(-c2ccccc2)nc1-c1cccs1)N1CCOCC1	none
Fc1cccc(CN2CCCNCC2)c1	none
Cc1ccc(C(=O)Oc2cc(N)n(S(=O)(=O)c3ccc(C)cc3)n2)cc1	none
COc1cccc(/C=N/Nc2nc3ccccc3nc2C)c1O	TEAD-YAP inh 63
Cc1cccc(-n2ncc3c(N4CCCC4)ncnc32)c1	TEAD-YAP inh 52
Fc1cc(-c2nc(Nc3cccc(CN4CCCC4)c3)ncc2F)cc(N2CCOCC2)c1	TEAD-YAP inh 93
COC(=O)CCCCCNC(=S)NNC(=O)c1ccccc1	none
CCc1ccc2nc(N3CCC(C(=O)NC4CCCC4)CC3)sc2c1	none
O=C(O)/C(=C/c1ccco1)NC(=O)c1ccccc1	none
CNc1nc2cc([N+](=O)[O-])c([N+](=O)[O-])cc2nc1NC	TEAD-YAP inh 57.4
CCc1cc2c(=O)c(-c3ccc4c(c3)OCO4)coc2cc1OC(C)=O	none
NC1=NC(=O)/C(=C/C=C/c2ccc([N+](=O)[O-])o2)S1	TEAD-YAP inh 35, MITF inh 98
CC(=O)c1cccc(-c2cnn3c(N4CCN(c5ccccn5)CC4)ccnc23)c1	FBW7 act 1.9
COc1ccc(CN2CCN(Cc3ccc(F)cc3)C(CCO)C2)c(OC)c1C (configuration not stated)	none
COc1ccc(-c2nc3ccccc3s2)cc1OC(C)=O	TEAD-YAP inh 58
COc1ccc(CCNC(=O)c2nnn(-c3ccc4c(c3)OCCO4)c2N)cc1OC	TEAD-YAP inh 64.8
Cc1cc(=O)[nH]c(N/N=C/c2ccc(O)c(O)c2O)n1	MITF inh 100
c1ccc(Nc2nc(N3CCCCC3)c3ccccc3n2)cc1	TEAD-YAP inh 41.9
COc1ccc(C2Oc3c(OC)cccc3C3CC(c4ccco4)=NN32)cc1 (configuration not stated)	none
Cc1cc(C(=O)CSc2nnc(N)s2)c(C)n1Cc1cccs1	TEAD-YAP inh 58
O=C(Nc1c2c(nn1-c1ccc(Cl)cc1)CS(=O)(=O)C2)c1ccc(S(=O)(=O)N2CCOCC2)cc1	none
Nn1c(Cc2ccccc2F)nnc1SCc1cc(=O)oc2cc(O)c(O)cc12	MITF inh 95
Cc1ccc(-n2nc3c(c2NC(=O)c2cc([N+](=O)[O-])ccc2Cl)CS(=O)(=O)C3)c(C)c1	TEAD-YAP inh 70
CCn1c(Sc2ccc([N+](=O)[O-])cc2C=O)nnc1-c1ccco1	TEAD-YAP inh 50.9
Cc1csc(SCC(=O)NCC2Cc3cccc(-c4cnccn4)c3O2)n1 (configuration not stated)	none
CCS(=O)(=O)N1CCC(C(=O)NC2CCCC2)CC1	none
c1ccc2c(-c3cnn4c(N5CCOCC5)ccnc34)cccc2c1	none
COc1cc([N+](=O)[O-])cc([N+](=O)[O-])c1OCC(=O)N/N=C/c1cccc(C)c1O	none
CCOC(=O)C(=Cc1cc(OC)c(OC)cc1Br)C(=O)OCC	TEAD-YAP inh 42.2
CC(=O)N1CCc2c(sc(NC(=O)/C=C/c3cccs3)c2C#N)C1	TEAD-YAP inh 58
O=C(Nc1ccccc1Cl)C1CCCN1S(=O)(=O)c1cccc2cccnc12 (configuration not stated)	none
O=C(O)c1cccc(NC(=O)c2cc3ccccc3o2)c1	TEAD-YAP inh 39
COc1ccc(/C=C/C(=O)NCc2ccccn2)cc1	none
N#Cc1ccsc1NC(=O)c1cccc(Cl)c1Cl	none
COc1cc(Br)c(/C=C(\C#N)c2nc3ccccc3[nH]2)cc1OC	none
Cn1c(=O)c2c(nc(Cl)n2Cc2ccc([N+](=O)[O-])cc2)n(C)c1=O	none
CC(C)Cc1ccc(/C(CCCC(=O)O)=N\O)s1	none
Cc1ccc(O)c(/C=N/NC(=O)c2ccccc2)c1	TEAD-YAP inh 58.9
COc1ccc(-c2nc(Nc3cc(OC)c(OC)c(OC)c3)nc(OC)n2)cc1	TEAD-YAP inh 45.3
Oc1ccc(/C=N/NC(=S)Nc2cccnc2)cc1	TEAD-YAP inh 65
COc1ccc(CCN2C(=S)N(c3ccc(F)cc3)C(=O)C2CC(=O)Nc2ccc(OC)cc2)cc1 (configuration not stated)	none
CCOc1cc(CO)cc(I)c1OC(C)C	none
CC1CCCN(c2nc3c(c(=O)[nH]2)CN(CC2=Cc4ccccc4OC2)CC3)C1 (configuration not stated)	none
COc1ccc(C2=NN(C(=O)c3cc(OC)c(OC)c(OC)c3)C(c3cccc([N+](=O)[O-])c3)C2)cc1OC (configuration not stated)	TEAD-YAP inh 37
Cc1c(C(=O)C(=O)N2CCCC(C)C2)c2ccccc2n1C (configuration not stated)	none
COc1cc2oc(=O)c(CC(=O)NCc3ccccc3)c(C)c2cc1OC	TEAD-YAP inh 49
CC(=O)c1ccc(C(=O)Nc2cc(C)on2)cc1	none
CC(C)Sc1nc(N2CCCC2)c2cnn(CCNC(=O)c3cccc(F)c3)c2n1	none
CC1(C)Oc2ccc(C(=O)N3CCCCC3)cc2N(Cc2ccccn2)C1=O	none
COc1ccc(C)cc1-n1nnnc1SCC(=O)c1[nH]c(C)c(C(C)=O)c1C	TEAD-YAP inh 33
O=C(O)c1cccc2c1NC(c1ccc([N+](=O)[O-])cc1)C1CC=CC21 (configuration not stated)	MITF inh 65
COc1ccc(OC)c(C(=O)CSc2nnc(-c3c[nH]c4ccccc34)o2)c1	none
COc1ccc(OC)c(NC(=O)c2ccc(C)cc2)c1	none
COc1cccc(/C=N/N2C(=O)CSC2=S)c1O	MITF inh 77
COc1ccc(C2=NN(C(=O)c3cc(OC)c(OC)c(OC)c3)C(c3ccc(C)cc3)C2)cc1OC (configuration not stated)	TEAD-YAP inh 46
O=C(O)c1cc(-c2ccco2)nc2c1cnn2Cc1ccc2c(c1)OCO2	none
O=S(=O)(c1ccc(F)cc1)N1CCc2ccccc21	none
COc1cccc(N2CC(NC(=O)N3CCN(c4ccc(C(C)=O)cc4)CC3)CC2=O)c1 (configuration not stated)	none
CCCNC(=O)c1cc(S(=O)(=O)N2CCc3ccccc32)cn1C	TEAD-YAP inh 32
O=C(Nc1ccc2c(c1)OCCO2)c1coc(=O)c2ccccc12	none
Cc1cccc(C)c1NC(=O)c1ccc2c(c1)N(CC(=O)N1CCCCC1)C(=O)C(C)(C)O2	none
CCOC(=O)c1cnc2c(C)cc(C)cc2c1Nc1ccc(Cl)c(Cl)c1	none
CC1Cc2ccccc2N1CC(=O)Nc1sc2c(c1C(N)=O)CCC2 (configuration not stated)	none
CC12COC3(C(=O)Nc4nc5ccccc5s4)CC1CCC32C (configuration not stated)	TEAD-YAP inh 67.1
